# Measured values as given in PubChem BioAssay AID651813 (National Center for Advancing Translational Sciences (NCATS), 2012).
# Out of some 2,100 compounds screened, about 1,100 (52%) were called active. About 27% were inconclusive and are not listed. The set was probably picked from earlier hits. The list shows a part of the results. Unmarked numbers belong to inactive results. The call rests on the fitted dose curve; in most records, active means well fitted inhibition curve with a large enough effect; inconclusive means small, poorly fitted or top-dose-only effect; inactive means no such curve, though single readings can be large or run the other way.
# Target: DNA dC->dU-editing enzyme APOBEC-3G (Homo sapiens) (UniProt Q9HC16)
# Test: qHTS for inhibitors of Vif-A3G interactions: Cherry picks counterscreen;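 further: hits raise yellow fluorescence by blocking Vif-driven A3G-eYFP degradation; nearly all actives have a fitted effect of over 70% in size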;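 on max response: max response given as percent of control signal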
# Conditions: HeLa A3G-eYFP + Vif (tagged APOBEC3G with the HIV-1 protein that degrades it), eYFP fluorescence, 24 h
# How it was run: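 HeLa cells stably expressing A3G-eYFP and Vif were treated for 24 h at 37 deg C with compounds at several concentrations; yellow fluorescence (Ex 488 nm, Em 500-530 nm) read by Acumen Explorer, MG132 as positive control.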
# Potency means the concentration at half of the fitted maximal effect.
# Sequence of DNA dC->dU-editing enzyme APOBEC-3G (Homo sapiens) (Q9HC16 whole entry, looked up): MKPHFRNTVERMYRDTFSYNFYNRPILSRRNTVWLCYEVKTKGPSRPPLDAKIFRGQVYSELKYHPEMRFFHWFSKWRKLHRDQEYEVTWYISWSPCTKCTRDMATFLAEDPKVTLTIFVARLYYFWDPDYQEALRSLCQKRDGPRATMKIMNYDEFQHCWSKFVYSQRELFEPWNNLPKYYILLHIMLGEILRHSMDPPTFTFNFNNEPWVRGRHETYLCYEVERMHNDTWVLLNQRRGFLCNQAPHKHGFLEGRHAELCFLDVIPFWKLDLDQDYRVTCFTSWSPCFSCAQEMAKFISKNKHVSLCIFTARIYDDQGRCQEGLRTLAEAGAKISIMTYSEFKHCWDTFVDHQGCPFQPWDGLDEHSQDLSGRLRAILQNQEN
SMILES,Potency,max response
O=[N+]([O-])c1ccc(C2=NN(c3ccccc3)C(c3ccco3)C2)cc1 (stereo not drawn),0.498 µM (active),
Nc1c(C(=O)c2ccc(Cl)cc2)sc2nc3c(cc12)CCC3,16.4 µM (active),
Cc1ccc(N=Cc2c(O)n(-c3nccs3)c(=O)c3ccccc23)c(C)c1,,-1.11%
COc1ccccc1/C=N/NC(=O)c1cc2c(OC)c(OC)ccc2[nH]1,5.59 µM (active),
COC(=O)c1sccc1S(=O)(=O)N(CC(=O)Nc1cc(F)ccc1F)c1ccc(C)c(C)c1,,-2.7%
CC(C)(C)c1ccc(C(=O)C[n+]2cccc3cc(Cl)ccc32)cc1,18.4 µM (active),
Cc1ccc(NC(=O)c2ccc(NCc3ccco3)c([N+](=O)[O-])c2)cc1Cl,14.6 µM (active),
Cc1ccc(-c2cc(C(=O)N/N=C/c3c[nH]c4ccccc34)[nH]n2)cc1,4.98 µM (active),
N#Cc1c(-c2ccccc2)c(-c2ccccc2)nn(CC(=O)NNC(=O)Nc2ccccc2)c1=O,1.98 µM (active),
CCOC(=O)c1c(CC(C)C)csc1/N=C/C1C(=O)CCCC1=O,,-2.9%
CC(C)Cn1c(N)c(C(=O)COC(=O)c2ccc([N+](=O)[O-])o2)c(=O)n(C)c1=O,,8.96%
Cc1cc(N2CCCC2)ccc1/C=C1/C(=O)N(C)C(=S)N1C,,40%
O=C(NCc1ccco1)c1cccc2c1C(=O)c1ccc(N3CCC(Cc4ccccc4)CC3)cc1S2(=O)=O,23.1 µM (active),
C[C@]12CCC[C@H](O1)c1c(cc3c(c1O)C(=O)c1c(O)cc(O)cc1C3=O)O2,16.4 µM (active),
CC(=O)N/N=C/c1cc(C(C)(C)C)cc(/C=N/NC(C)=O)c1O,20.6 µM (active),
CCN(CC)c1nc(C=Cc2ccc(N(C)C)cc2)c2nccnc2n1,0.651 µM (active),
COc1ccc2c(C)cc(SCC(=O)N(C)C3CCS(=O)(=O)C3)nc2c1 (stereo not drawn),20.6 µM (active),
COc1ccc(C)cc1NCc1cc(=O)oc2cc(-c3ccccc3)c(O)cc12,,-4.57%
Cc1cn2c(N)c(C=C3C=C(Cl)C(=O)C(Cl)=C3)c(=O)nc2s1,,34.2%
Cc1sc(-c2cc3c([nH]c2=O)CC(c2ccccc2)CC3=O)nc1-c1ccc(Cl)cc1 (stereo not drawn),1.3 µM (active),
COc1ccc(C(=O)c2sc3nc(-c4ccc(C)cc4)cc(C(F)(F)F)c3c2N)cc1,0.731 µM (active),
COCCNC(=S)N/N=C(\C)c1ccc(OC(F)F)cc1,,-0.557%
CC(=O)c1sc2nc(-c3cccs3)cc(C(F)(F)F)c2c1N,13 µM (active),
CN(C)c1ccc(/C=C2\Cc3ccccc3C2=O)cc1,2.59 µM (active),

SMILES,Potency,max response
CCOc1cc(/C=C2\CN(C)C/C(=C\c3ccc(O)c(OCC)c3)C2=O)ccc1O,5.59 µM (active),
O=C(NCc1cc(C(F)(F)F)ccc1Cl)c1cccc2c1C(=O)c1ccc(N3CCC(Cc4ccccc4)CC3)cc1S2(=O)=O,14 µM (active),
Cc1cc(NC(=O)COC(=O)c2ccc(S(=O)(=O)N3CCCc4ccccc43)cc2)no1,4.44 µM (active),
O=C1CC(c2ccccc2)Cc2[nH]c(=O)c(-c3nc(-c4cccc(Cl)c4)cs3)cc21 (stereo not drawn),2.59 µM (active),
COc1cc(/C=C2/CCC/C(=C\c3cc(O)c(OC)c(Cl)c3)C2=O)cc(Cl)c1O,14.6 µM (active),
Cc1c(N2C(=O)/C(=C/c3ccc(N(C)C)cc3)N(C)C2=S)c(=O)n(-c2ccccc2)n1C,20.6 µM (active),
COc1cc(C(=O)N/N=C/c2ccccn2)cc(OC)c1OC,12.5 µM (active),
Cc1cc(C)cc(NC2=NC3(CCCCC3)N=C(N)N2)c1,19.8 µM (active),
COc1cccc2nccc(/C=C/c3ccc(N(C)C)cc3)c12,18.4 µM (active),
COc1ccc(-c2cnnc(N/N=C/c3ccc(O)c(OC)c3)n2)cc1,8.86 µM (active),
N#C/C(N=Nc1ccccc1O)=N\Nc1ccccc1O,16.4 µM (active),
O=c1c2cc3ccccc3n2cnn1Cc1ccccc1F,12.5 µM (active),
CCCCNc1c(-c2ccc(SC3CCCCC3)cc2)nc2cnccn12,2.23 µM (active),
Cc1ccc2nc(/C(C#N)=C/c3ccc(-c4ccccc4C(=O)O)o3)[nH]c2c1,,43.5%
C=CCn1c(O)c(N=NC(=O)CNC(=O)c2ccco2)c2ccccc21,12.5 µM (active),
CCSC1=NSC2=NC(=O)/C(=C\c3coc4ccccc4c3=O)C(=N)N12,16.4 µM (active),
CC(/C=N/NC(=O)c1cc(-c2ccccc2)nc2ccccc12)=C\c1ccco1,2.23 µM (active),
CCNc1cc(N2CCN(C3CCCCC3)CC2)c2noc3c2c1C(=O)c1ccccc1-3,7.31 µM (active),
CCCCOc1nc2ccccc2nc1NS(=O)(=O)c1ccc(F)cc1,,-6.51%
Cn1nnnc1SCCNCc1cc(Br)ccc1OCc1ccccc1Cl,,-13.4%
Nc1c(C(=O)Nc2ccc(S(=O)(=O)N3CCCC3)cc2)sc2nc3ccc(OC(F)(F)F)cc3cc12,18.4 µM (active),
COc1cc(-c2cnc3c(NC(C)=O)cc(-c4ccccc4CN(C)C)cn23)cc(OC)c1OC,14 µM (active),
O=C(OCCC12CC3CC(CC(C3)C1)C2)c1ccc(NCc2cc(O)ccc2O)cc1,,25.7%
CN1CCc2c(sc(NC(=O)CSc3ccc(F)cc3)c2-c2nc3ccccc3s2)C1,2.59 µM (active),

SMILES,Potency,max response
CCN(CC)C(=O)c1ccc(/C=C/c2c[nH]c3ccccc23)[n+](C)c1,20.6 µM (active),
COc1cccc(C2CC(c3ccccc3)=NN2S(=O)(=O)c2ccc(C)cc2)c1OC (stereo not drawn),18.4 µM (active),
COc1cccc(/C(O)=C/c2nc3ccc(C(=O)NCCc4cccc(C)c4)cc3[nH]c2=O)c1,13 µM (active),
Cn1cc(/C=C/c2ccnc3ccccc23)c2ccccc21,20.6 µM (active),
CCC(C)Sc1ccc(-c2nc3cc(C)ccn3c2NC2CCCCC2)cc1 (stereo not drawn),,26.9%
CCCOc1ccc(C(=O)Nc2cccc(NC(=O)c3ccc(Cl)cc3Cl)c2)cc1,16.4 µM (active),
O=C(O)c1ccccc1/C=N/Nc1ccc(S(=O)(=O)N2CCOCC2)cc1[N+](=O)[O-],,-0.239%
COc1cc(C2C3=C(COC3=O)Oc3cc4c(cc32)OCO4)ccc1OC(C)=O (stereo not drawn),1.77 µM (active),
N#Cc1c(C(F)(F)F)cc(-c2cccs2)nc1SCC(=O)Nc1ccc(Cl)cc1,10.3 µM (active),
CN1CCC(OC(=O)c2cc3cc(Cl)cc(Cl)c3oc2=O)CC1,,17.4%
COc1ccc(C(=O)NC2CCCc3ccccc32)cc1[N+](=O)[O-] (stereo not drawn),7.04 µM (active),
O=C1/C(=C/c2c[nH]c3ccccc23)CCC/C1=C\c1c[nH]c2ccccc12,20.6 µM (active),
Nc1nc(SCc2ccc(Cl)cc2Cl)nc2nc3c(cc12)CCCC3,23.1 µM (active),
CN(C)c1ccc2ccc3cccc4ccc1c2c34,13 µM (active),
CC(C)COc1ccc(C(=O)N/C(=C/c2cccc([N+](=O)[O-])c2)C(=O)O)cc1,,13.2%
CC1Sc2ccc(C(=O)NCc3ccccn3)cc2NC1=O (stereo not drawn),,3.16%
CCOC(=O)Nc1ccc2c3c(cccc13)-c1ccccc1-2,2.31 µM (active),
Oc1ccc(-c2nc(-c3ccc(O)c(O)c3)cs2)cc1,0.994 µM (active),
CC1=Nc2ccc(C)cc2/C1=C/c1c(N)n2oc(C)cc2nc1=O,16.4 µM (active),
c1ccc2c(CCc3c[nH]c4ccccc34)ccnc2c1,16.4 µM (active),
COc1ccc(N=Cc2oc3ccc4ccccc4c3c2O)cc1,18.4 µM (active),
COc1ccc(-c2csc(-c3ccc(O)cc3)n2)cc1,5.59 µM (active),
Cc1ccc(-c2cc(NC=O)c3ncc(-c4cnn(C)c4)n3c2)cc1,3.14 µM (active),
O=c1c2ccccc2nc(/C=C/c2ccc([N+](=O)[O-])o2)n1CCCO,10.3 µM (active),

SMILES,Potency,max response
Cc1ccc(Cc2c(C3CCCCC3)nc3ccc(C)cn23)cc1,,27.2%
CN(C)c1ccc(/C=N/NC(=O)c2cc(-c3ccc4c(c3)OCO4)n[nH]2)cc1,12.5 µM (active),
COc1cc(N2CCCC2)c(OC)cc1/C=C(/C#N)c1ccc(Br)cc1,1.64 µM (active),
Cc1ccc(S(=O)(=O)Nc2cc(-c3nn(C)c(=O)c4ccccc34)ccc2N2CCOCC2)cc1,15.8 µM (active),
CC[n+]1ccccc1/C=C1\Sc2ccc(C)cc2N1C,20.6 µM (active),
Cc1cc(NC(=O)CSc2nc3c(C)cccc3cc2C#N)no1,4.11 µM (active),
CCOc1ccc(CCNC(=O)c2ccc(Cn3c(=O)c4cccn4c4cccnc43)cc2)cc1,,-3.64%
CN(C)c1ccc(C=Cc2nccc3ccccc23)cc1,14 µM (active),
COc1cc(C(=O)Nc2nnc(Cc3ccccc3)s2)cc(OC)c1OC,12.5 µM (active),
O=C(Nc1nc2c(F)cccc2s1)c1ccc([N+](=O)[O-])o1,,-8.08%
Cc1nc(C)c(C(=O)OCC(=O)Nc2ccccc2SCC#N)s1,15.8 µM (active),
COCCCNC(=S)N/N=C/c1ccc(OC)cc1,,-8.47%
Cc1ccc(-c2nc(SCCOc3ccccc3C)n3[nH]c(=O)cc3n2)cc1,,23%
CC(C)(C)c1ccc(Cn2c(=O)cnc3ccccc32)cc1,,3.64%
N#CC1=C(S)N(c2ccc(F)cc2)C2(CCCCC2)NC1=O,,4.28%
N#C/C(=C/c1ccc(N2CCCCC2)o1)c1cccc(F)c1,5.17 µM (active),
Nc1ccc(/C=C/c2cc(Cl)nc3ccccc23)cc1,20.6 µM (active),
CCc1sc(-c2cc3ccc(O)cc3oc2=O)nc1-c1ccc(C)cc1,2.59 µM (active),
COc1ccc(C(=O)/C=C/Nc2ccc([N+](=O)[O-])cc2C)c(OC)c1,23.1 µM (active),
CN(C)c1ccc(/C=C/c2ccnc3ccc(Br)cc23)cc1,2.06 µM (active),
COc1ccccc1C=CC(=O)C=Cc1ccccc1OC,6.27 µM (active),
